RE007 growth inh – qHTS Assay for Inhibitors of the HIV-1 protein Vpr | S. pombe RE007 Vpr strain, BacTiter-Glo ATP luminescence, 24 h | Potency, µM (series often up to 92.2 µM), for the others: at the top dose activity change, negative = less growth, most hits filed as inhibitors | hit rate 0.21% among 360,000; active = well fitted falling curve with a large enough effect; inconclusive = small, poorly fitted or top-dose-only effect; inactive = no such curve, though single readings can be large or run the other way; also: nearly all actives have a fitted effect of over 50% in size
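Fission yeast strain RE007, carrying one chromosomally integrated HIV-1 vpr copy, was seeded at OD 0.01 in PMG+AL medium with 23 nL pinned compound. After 24 h at 30 °C and 99% humidity, viability was read by BacTiter-Glo luminescence.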
AMA1-RON2 inh – qHTS for Inhibitors of AMA1-RON; Towards Development of Antimalarial Drug Lead: Primary Screen | Plasmodium falciparum AMA1 (3D7) - RON2 peptide interaction | AlphaScreen AMA1-biotinylated RON2 peptide binding | hit rate 0.2% among 360,000 | Potency, µM (doses to about 58.2 µM), inactives show at the top dose activity change, negative = inhibition, actives largely listed as inhibitors;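 also: 0% = vehicle wells and -100% = peptide control; nearly all actives have a fitted effect of over 45% in size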
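AMA1 (3D7) with his tag at 25 nM final met compounds first, then biotinylated RON2 peptide at 25 nM; detection used donor plus acceptor beads, 10 µg/mL apiece, read by AlphaScreen after 30 min at room temperature.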
LmPK inhibitor – qHTS Assay for Inhibitors of Leishmania Mexicana Pyruvate Kinase (LmPK); Q27686; purified LmPK, Kinase-Glo ATP luminescence, 1 h; Potency, µM (series often up to 57.5 µM), for inactives: at the highest dose activity change, negative = inhibition, most hits filed as inhibitors; hit rate 0.37% among 290,000; AID 1721, 2009
Target sequence (Q27686 whole entry, looked up): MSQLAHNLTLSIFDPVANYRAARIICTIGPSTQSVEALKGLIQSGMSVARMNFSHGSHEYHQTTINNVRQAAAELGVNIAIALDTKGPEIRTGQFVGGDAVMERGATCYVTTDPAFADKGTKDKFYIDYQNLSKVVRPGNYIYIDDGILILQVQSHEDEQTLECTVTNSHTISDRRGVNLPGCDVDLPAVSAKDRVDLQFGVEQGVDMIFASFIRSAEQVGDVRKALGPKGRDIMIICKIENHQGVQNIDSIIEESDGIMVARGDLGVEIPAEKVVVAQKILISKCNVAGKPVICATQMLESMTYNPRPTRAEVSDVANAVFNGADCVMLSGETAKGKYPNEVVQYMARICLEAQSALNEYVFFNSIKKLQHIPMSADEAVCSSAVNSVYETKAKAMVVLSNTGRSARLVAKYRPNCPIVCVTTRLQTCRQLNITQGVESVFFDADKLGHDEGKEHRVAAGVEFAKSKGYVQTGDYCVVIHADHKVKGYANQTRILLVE
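In 50 mM imidazole pH 7.2 with 7 mM MgCl2, LmPK (0.1 nM) turned over PEP (0.5 mM) and ADP (0.1 mM) for 1 h at room temperature. Luciferase read-out of ATP.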
TbPYK inhibitor – qHTS of Trypanosoma Brucei Inhibitors | pyruvate kinase (Trypanosoma brucei), Q57TT1 | TbPYK enzyme, Kinase-Glo Plus ATP luminescence, 45 min | Potency, µM (top dose mostly 76.8 µM), for the others: at the top dose activity, negative = inhibition, usual class: inhibitors | hit rate 0.12% among 410,000; also: nearly all actives have a fitted effect of over 50% in size
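Enzyme and substrate buffer are dispensed first and compound is pin-transferred. ADP at 130 uM final then starts the reaction, which runs 45 min at room temperature. Detection reagent is added for 10 min before luminescence is imaged.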
Sm TGR inh – qHTS Assay for the Inhibitors of Schistosoma Mansoni Peroxiredoxins. purified TGR, DTNB reduction, TNB absorbance 405 nm. AID 485364, 2010. Potency, µM (doses to about 114 µM), inactives show at the highest dose activity change, negative = inhibition, usual class: inhibitors. hit rate 3% among 360,000; also: nearly all actives have a fitted effect of over 60% in size
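TGR 20 nM + NADPH 100 uM (dispensed conc.), cpd preinc 15 min RT; start with NADPH (500 uM addition) then DTNB (15 mM addition). Kinetic TNB absorbance, 405 nm filter. Four-parameter Hill fit across titration.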
Starred values were filed as active, the others as inactive; u = inconclusive; x = no result shown; ! = not confirmed by another sample; [ ] = dose if it differs, or a comment. This is a sample that favours compounds with a hit; in the whole collection about 3.2% have one here. Unless noted, calls follow the shape of the dose curve; as a rule, active = well fitted curve in the direction sought with a large enough effect; inconclusive = small, poorly fitted or top-dose-only effect, or another doubt; inactive = no such curve, though single readings can be large; an effect the other way counts as inactive or inconclusive. Unless noted, % is scaled to controls: 0 for no effect and ±100 for the full control effect; potency is read from the fitted curve at half-maximal effect.

SMILES	RE007 growth inh	AMA1-RON2 inh	LmPK inhibitor	TbPYK inhibitor	Sm TGR inh
CCOc1ccc(N2C(=O)CC(NC3CCCCNC3=O)C2=O)cc1 (stereo not drawn)	u	11.9%	-6.0%	1.3%	22.4µM*
COc1cc(NC(=O)CSc2cc(=O)n(C)c3ccccc23)cc(OC)c1OC	x	x	x	-8.0%	-1.8%
Fc1ccc(C2=CC(c3ccc(Br)o3)n3ncnc3N2)cc1 (stereo not drawn)	u	11.2%	-1.1%	-16.4%	20µM*
O=C1CC(N2CCN(S(=O)(=O)c3ccccc3)CC2)C(=O)N1c1ccccc1 (stereo not drawn)	-0.2%	-4.0%	-1.6%	0.5%	50.1µM*
O=C(CCC1CCCCC1)NCCN1C2=NC[C@H](Cc3ccc(O)cc3)N2C[C@H]1Cc1ccc(O)cc1	-11.5%	-7.4%	-0.1%	2.7%	35.5µM*
CCCC1c2ccc(C)n2CCN1C(=O)Nc1ccccc1Cl (stereo not drawn)	-7.6%	-3.5%	-1.7%	-6.4%	35.5µM*
O=C(CSc1cccc2cccnc12)N1CCCC1	44.7µM*	18.1%	-5.3%	u	2.0%
CSCCC(NC(=O)[C@H](Cc1c[nH]c2ccccc12)NC(=O)CNC(=O)[C@H](CCSC)NC(=O)[C@H](Cc1ccc(OS(=O)(=O)O)cc1)NC(=O)[C@@H](N)CC(=O)O)C(=O)N[C@@H](CC(=O)O)C(=O)N[C@@H](Cc1ccccc1)C(N)=O (stereo partly drawn)	x	x	x	3.4%	x
COc1ccc(N2C(=O)CC(N3CCC(n4c(=O)[nH]c5ccccc54)CC3)C2=O)cc1 (stereo not drawn)	28.2µM*	-3.9%	0.3%	0.4%	35.5µM*
Cc1cc(C(F)F)nn1CC(=O)NC1C(=O)N2C(C(=O)O)=C(CSc3nnnn3C)CSC12 (stereo not drawn)	-2.4%	29.8%	-3.5%	-14.5%	14.1µM*
CCCCCCCCOc1ccc(C2CC(=O)NC2=O)cc1 (stereo not drawn)	5.6%	-1.3%	-1.0%	-1.4%	100µM*
COc1ccc(-c2cn3c(n2)sc2cc(C(=O)NCC(C)c4ccccc4)ccc23)cc1 (stereo not drawn)	x	x	x	4.4%	79.4µM*
O=S(=O)(O)c1ccc(O)c2cc(Nc3ccccc3)ccc12	8.5%	3.16µM*	x	u	x
CCOC(=O)c1ccc(CN(Cc2ccc(F)cc2)S(=O)(=O)c2cc(C(=O)Nc3ccccc3CC)ccc2F)cc1	x	x	x	2.7%	5.4%
COc1cc(CN(C(=O)COc2ccccc2)c2ccccn2)cc(OC)c1OC	x	x	x	0.6%	-1.1%
COc1ccc(C2CC(c3cccs3)=NN2C(=O)CCl)cc1OC (stereo not drawn)	20.6%	2.3%	4.2%	0.7%	4.47µM*
Cc1nn(C(C)C(=O)NC2C(=O)N3C(C(=O)O)=C(CSc4nnnn4C)CSC23)cc1Cl (stereo not drawn)	-3.6%	29.2%	1.7%	-7.1%	2.24µM*
NCCc1ccc(O)c(O)c1	11.2%[18.4 µM]	u	12.7%	-7.7%	14.1µM*
Cc1ccc(S(=O)(=O)N2CC2(C)CCl)cc1 (stereo not drawn)	16.0%	0.0%	0.0%	5.0%	50.1µM*
CCCCc1cc2c(cn1)=C(OC(=O)CCC(=O)OC)C(C)(OC(=O)CC)C(=O)C=2 (stereo not drawn)	x	x	-7.1%[11.5 µM]	x	x
O=c1[nH]c(CN2CCN(c3ccccc3)CC2)nc2scc(-c3ccccc3)c12	x	28.0%	4.1%	-4.8%	-14.3%
COc1ccc(C2C=C(c3ccc(C)cc3)Nc3ncnn32)cc1 (stereo not drawn)	-21.4%	-0.9%	1.0%	8.4%	28.2µM*
Cc1cccc(CC2C(=O)Nc3ccccc32)c1 (stereo not drawn)	x	x	x	-1.5%	40.9%
CCCN1C(=O)C(O)(c2c(C)[nH]c3ccccc23)c2ccccc21 (stereo not drawn)	-3.5%	-2.9%	3.9%	-7.5%	44.7µM*
O=C1NC(=O)N(c2ccccc2)C(=O)/C1=C\c1ccccc1[N+](=O)[O-]	-5.3%	u	10.0%	u	3.55µM*
SMILES	RE007 growth inh	AMA1-RON2 inh	LmPK inhibitor	TbPYK inhibitor	Sm TGR inh
CCOC(=O)C1CCN(C2=NC(=O)/C(=C/c3ccc(Cl)cc3)S2)CC1	-17.8%	-4.2%	7.2%	-4.3%	-14.0%
CCOC(=O)/C(=C\c1ccccc1)C(=O)c1cc(C(C)=O)c(Nc2ccccc2)s1	-2.6%	19.7%	0.4%	2.7%	-7.4%
Cc1ccc2oc(=O)c3cc(C(=O)Nc4cccc(C#N)c4)sc3c2c1	x	x	x	4.6%	2.0%
O=C(CN1CCCCC1)Nc1cccc(Oc2ccccc2)c1	-8.7%	-2.9%	-3.2%	-3.7%	-6.5%
O=C(C1=C[C@@H](c2ccc(Br)cc2)C[C@@H](OCc2ccc(CO)cc2)O1)N1CCN(Cc2ccc3c(c2)OCO3)CC1	8.8%	-20.8%	0.7%	14.3%	-29.8%
CCC(C(=O)O)C1OC(C(C)C(O)C(C)C(=O)C(CC)C2OC3(C=CC(O)C4(CCC(C)(C5CCC(O)(CC)C(C)O5)O4)O3)C(C)CC2C)C(C)CC1C (stereo not drawn)	x	x	x	-5.4%	x
COc1ccccc1OCc1nc(C#N)c(NCc2ccco2)o1	6.5%	10.6%	-0.4%	-2.0%	39.8µM*
O=[N+]([O-])c1cccc(C2NCC(c3ccccc3Cl)c3c2[nH]c2ccccc32)c1 (stereo not drawn)	27.6%	u	-1.7%	2.7%	0.5%
Cc1oc(-c2ccc(C(=O)NCCC(C)C)cc2)nc1CS(=O)(=O)c1ccccc1	x	x	x	-19.3%	35.5µM*
COC(=O)c1c(NC(=O)CCCOc2ccc(C(C)(C)C)cc2)sc2c1C(C(=O)OC)CC2 (stereo not drawn)	x	x	x	-12.0%	15.8%
O=C(NN1C(=O)/C(=C/c2ccc(O)c([N+](=O)[O-])c2)SC1=S)c1ccccc1Cl	u	u	-5.0%	-12.9%	-15.8%
CN(c1ccc(Cl)cc1)S(=O)(=O)c1nnc(NC(=O)c2ccco2)s1	-8.4%	-2.9%	-0.8%	-4.8%	20µM*!
N/C(=N\OC(=O)c1ccc(Cl)c(Cl)c1)c1ccccn1	-7.2%	47.8%	-28.8%	-2.6%	9.3%
CC1=NN(Cc2cc(C(C)(C)C)c(O)c(C(C)(C)C)c2)C(=O)C1	7.1%	50.6%	-2.8%	0.6%	10.7%
Cc1ccccc1-n1c(-c2ccoc2C)n[nH]c1=S	-1.0%	19.1%	28.2µM*	u	0.4%
CCCNC(=S)N1CCC(C(=O)c2ccc(Cl)cc2)CC1	-7.9%	-0.1%	-1.5%	-2.3%	89.1µM*
CCC1CCCCN1Cc1cn2c(-c3ccc(Br)cc3)nnc2s1 (stereo not drawn)	x	x	x	-1.2%	-5.2%
COc1ccc2oc(=O)c(C(=O)NCCc3c(C)[nH]c4c(C)cccc34)cc2c1	x	x	x	-4.1%	-5.1%
CSc1ccc(CCNC(=O)CN2C(=O)COc3ccc(S(=O)(=O)N4CCCCCC4)cc32)cc1	x	x	x	-4.5%	4.4%
